Experimental data published in the supplement of paper PMC11732987, “Enantioselective OTUD7B fragment discovery through chemoproteomics screening and high-throughput optimisation” (Communications Chemistry, 2025).

Experiments:
Assay in all cases: log2 ratio of Biotin-Ahx-Ub-VS probe labelling (fragment/DMSO); higher = less target engagement (more negative = stronger competition), active = hit call of the paper (q ≤ 0.05, log2 ratio ≤ -1)
Conditions in all cases: compound concentration: 200 uM; treatment time: 3 h
[1] = target: T1, USP42 (UniProt Q9H9J4)
T1 sequence (whole entry): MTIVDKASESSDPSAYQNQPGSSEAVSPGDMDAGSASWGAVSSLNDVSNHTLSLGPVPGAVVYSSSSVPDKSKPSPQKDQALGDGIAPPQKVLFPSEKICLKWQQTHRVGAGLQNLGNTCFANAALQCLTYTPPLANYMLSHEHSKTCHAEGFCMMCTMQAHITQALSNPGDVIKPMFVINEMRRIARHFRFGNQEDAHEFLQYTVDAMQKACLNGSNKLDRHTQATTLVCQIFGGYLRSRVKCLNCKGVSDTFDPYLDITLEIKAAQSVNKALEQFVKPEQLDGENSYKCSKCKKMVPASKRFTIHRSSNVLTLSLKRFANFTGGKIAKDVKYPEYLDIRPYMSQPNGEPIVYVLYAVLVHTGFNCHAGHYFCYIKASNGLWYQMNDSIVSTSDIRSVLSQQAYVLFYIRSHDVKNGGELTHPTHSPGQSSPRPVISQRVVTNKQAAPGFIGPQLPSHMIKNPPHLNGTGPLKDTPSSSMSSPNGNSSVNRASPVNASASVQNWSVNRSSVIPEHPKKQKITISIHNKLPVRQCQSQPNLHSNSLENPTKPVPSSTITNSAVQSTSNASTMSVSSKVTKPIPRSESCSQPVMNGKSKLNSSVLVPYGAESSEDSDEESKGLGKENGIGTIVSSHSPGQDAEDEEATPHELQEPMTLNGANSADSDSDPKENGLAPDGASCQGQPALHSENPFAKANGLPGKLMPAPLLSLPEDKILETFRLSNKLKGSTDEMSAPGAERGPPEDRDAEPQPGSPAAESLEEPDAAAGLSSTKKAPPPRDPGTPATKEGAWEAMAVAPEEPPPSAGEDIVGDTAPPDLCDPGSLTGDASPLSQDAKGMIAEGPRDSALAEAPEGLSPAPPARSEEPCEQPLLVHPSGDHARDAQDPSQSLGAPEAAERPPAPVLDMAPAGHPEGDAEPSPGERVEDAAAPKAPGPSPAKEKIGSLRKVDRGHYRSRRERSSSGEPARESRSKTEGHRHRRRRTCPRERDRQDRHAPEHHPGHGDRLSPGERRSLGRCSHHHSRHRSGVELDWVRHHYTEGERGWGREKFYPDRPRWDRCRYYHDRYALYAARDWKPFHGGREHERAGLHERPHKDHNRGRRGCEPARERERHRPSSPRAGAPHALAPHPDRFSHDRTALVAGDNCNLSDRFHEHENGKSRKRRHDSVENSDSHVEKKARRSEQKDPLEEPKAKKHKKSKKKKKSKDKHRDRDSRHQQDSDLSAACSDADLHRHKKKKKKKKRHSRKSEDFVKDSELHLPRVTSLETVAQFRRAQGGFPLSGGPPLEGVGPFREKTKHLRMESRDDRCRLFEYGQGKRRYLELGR
Procedure, shortened: (§1)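 Fragment (200 µM) or vehicle was incubated for 3 h with triplicate HEK293T lysate samples of 495 µg, which were then treated with Biotin-Ahx-Ub-VS at 0.5 µM final for 1 h. Labelled DUBs were enriched on NeutrAvidin, digested with LysC and trypsin, and analysed by diaPASEF LC-MS/MS. Values are average log2 fragment/vehicle ratios from an unpaired t-test on global-median-normalised Spectronaut label-free quantities, using proteins with ≥2 unique peptides.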

[2] = target: USP46 (UniProt P62068)
Procedure, shortened: as §1

[3] = target: T2, USP47 (UniProt Q96K76)
T2 sequence (whole entry): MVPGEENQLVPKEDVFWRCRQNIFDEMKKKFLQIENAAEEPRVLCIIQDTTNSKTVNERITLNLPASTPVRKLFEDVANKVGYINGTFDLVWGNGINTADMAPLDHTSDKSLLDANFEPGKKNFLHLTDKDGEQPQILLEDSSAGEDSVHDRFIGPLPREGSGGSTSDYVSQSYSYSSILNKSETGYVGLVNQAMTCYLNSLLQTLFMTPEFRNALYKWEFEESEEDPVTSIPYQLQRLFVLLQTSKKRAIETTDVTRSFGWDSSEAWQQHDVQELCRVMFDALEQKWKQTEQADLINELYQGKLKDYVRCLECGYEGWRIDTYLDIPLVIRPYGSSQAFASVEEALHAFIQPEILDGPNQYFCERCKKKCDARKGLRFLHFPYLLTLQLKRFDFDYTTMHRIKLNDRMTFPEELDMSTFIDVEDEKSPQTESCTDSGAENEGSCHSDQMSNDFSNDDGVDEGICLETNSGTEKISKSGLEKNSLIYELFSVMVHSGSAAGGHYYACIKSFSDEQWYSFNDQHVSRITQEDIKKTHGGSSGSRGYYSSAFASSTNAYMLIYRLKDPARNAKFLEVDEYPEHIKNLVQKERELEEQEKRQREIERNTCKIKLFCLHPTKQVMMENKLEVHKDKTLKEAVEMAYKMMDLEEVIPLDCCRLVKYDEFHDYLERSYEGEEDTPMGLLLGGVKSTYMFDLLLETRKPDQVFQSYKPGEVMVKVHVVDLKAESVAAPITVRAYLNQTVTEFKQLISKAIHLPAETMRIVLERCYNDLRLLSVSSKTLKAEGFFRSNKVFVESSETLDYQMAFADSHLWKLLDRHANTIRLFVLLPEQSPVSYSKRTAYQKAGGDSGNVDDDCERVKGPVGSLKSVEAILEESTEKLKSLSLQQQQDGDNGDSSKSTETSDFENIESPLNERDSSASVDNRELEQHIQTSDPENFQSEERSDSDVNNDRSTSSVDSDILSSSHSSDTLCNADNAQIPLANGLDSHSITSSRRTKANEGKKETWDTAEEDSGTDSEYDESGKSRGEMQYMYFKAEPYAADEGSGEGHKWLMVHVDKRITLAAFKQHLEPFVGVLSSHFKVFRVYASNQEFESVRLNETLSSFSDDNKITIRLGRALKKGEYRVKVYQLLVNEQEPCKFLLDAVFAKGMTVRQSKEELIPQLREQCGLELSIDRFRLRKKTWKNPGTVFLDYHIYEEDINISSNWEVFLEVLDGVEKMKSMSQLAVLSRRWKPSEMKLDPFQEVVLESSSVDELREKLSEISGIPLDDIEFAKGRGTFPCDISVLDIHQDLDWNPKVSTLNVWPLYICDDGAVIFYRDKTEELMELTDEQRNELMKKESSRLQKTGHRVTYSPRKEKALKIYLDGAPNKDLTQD
Procedure, shortened: as §1

[4] = target: T3, USP48 (UniProt Q86UV5)
T3 sequence (whole entry): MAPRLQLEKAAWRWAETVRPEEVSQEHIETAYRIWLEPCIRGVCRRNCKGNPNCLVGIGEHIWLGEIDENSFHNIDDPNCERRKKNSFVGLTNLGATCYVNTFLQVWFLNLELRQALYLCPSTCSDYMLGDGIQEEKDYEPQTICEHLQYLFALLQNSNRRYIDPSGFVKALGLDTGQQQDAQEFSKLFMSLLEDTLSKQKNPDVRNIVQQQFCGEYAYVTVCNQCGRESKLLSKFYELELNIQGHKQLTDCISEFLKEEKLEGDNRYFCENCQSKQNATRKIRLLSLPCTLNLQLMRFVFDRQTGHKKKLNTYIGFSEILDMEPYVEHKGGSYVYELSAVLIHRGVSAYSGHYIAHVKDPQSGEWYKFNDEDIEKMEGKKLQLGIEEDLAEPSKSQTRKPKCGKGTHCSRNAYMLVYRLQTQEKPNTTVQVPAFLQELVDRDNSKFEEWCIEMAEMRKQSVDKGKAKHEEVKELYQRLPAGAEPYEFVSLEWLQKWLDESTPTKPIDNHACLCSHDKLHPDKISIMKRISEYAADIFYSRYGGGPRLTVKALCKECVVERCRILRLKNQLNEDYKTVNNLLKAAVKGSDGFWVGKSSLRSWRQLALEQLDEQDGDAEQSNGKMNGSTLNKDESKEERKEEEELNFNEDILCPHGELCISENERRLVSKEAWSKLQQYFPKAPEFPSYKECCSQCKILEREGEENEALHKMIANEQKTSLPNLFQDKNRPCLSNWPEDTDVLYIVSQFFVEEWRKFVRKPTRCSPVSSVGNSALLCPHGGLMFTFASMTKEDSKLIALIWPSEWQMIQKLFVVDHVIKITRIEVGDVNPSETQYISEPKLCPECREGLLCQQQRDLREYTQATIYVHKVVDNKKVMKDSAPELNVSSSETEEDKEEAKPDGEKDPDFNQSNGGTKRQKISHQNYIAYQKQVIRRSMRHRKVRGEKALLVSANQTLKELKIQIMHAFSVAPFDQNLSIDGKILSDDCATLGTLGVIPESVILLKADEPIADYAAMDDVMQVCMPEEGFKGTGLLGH
Procedure, shortened: as §1

[5] = target: T4, USP5 (UniProt P45974)
T4 sequence (whole entry): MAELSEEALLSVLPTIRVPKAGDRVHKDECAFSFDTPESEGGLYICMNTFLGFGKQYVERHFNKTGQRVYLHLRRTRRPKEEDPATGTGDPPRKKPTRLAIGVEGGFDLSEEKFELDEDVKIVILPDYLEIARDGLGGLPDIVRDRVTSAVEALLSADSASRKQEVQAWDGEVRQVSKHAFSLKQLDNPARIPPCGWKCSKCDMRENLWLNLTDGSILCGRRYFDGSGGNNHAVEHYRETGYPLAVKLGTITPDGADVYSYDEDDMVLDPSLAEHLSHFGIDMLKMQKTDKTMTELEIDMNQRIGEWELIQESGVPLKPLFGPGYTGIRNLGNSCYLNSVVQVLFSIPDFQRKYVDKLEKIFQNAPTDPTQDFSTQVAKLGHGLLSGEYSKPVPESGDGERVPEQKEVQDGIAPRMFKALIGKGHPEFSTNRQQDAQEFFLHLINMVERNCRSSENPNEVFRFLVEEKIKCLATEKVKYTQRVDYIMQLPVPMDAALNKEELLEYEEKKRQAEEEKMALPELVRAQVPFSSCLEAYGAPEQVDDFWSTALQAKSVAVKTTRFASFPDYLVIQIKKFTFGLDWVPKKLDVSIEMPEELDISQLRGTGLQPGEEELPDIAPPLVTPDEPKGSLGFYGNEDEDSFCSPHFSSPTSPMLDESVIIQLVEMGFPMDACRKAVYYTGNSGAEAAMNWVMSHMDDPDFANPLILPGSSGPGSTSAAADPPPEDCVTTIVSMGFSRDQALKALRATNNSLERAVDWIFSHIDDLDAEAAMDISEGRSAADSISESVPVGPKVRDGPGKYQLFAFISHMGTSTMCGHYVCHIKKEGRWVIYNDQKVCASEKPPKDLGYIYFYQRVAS
Procedure, shortened: as §1

[6] = target: USP54 (UniProt Q70EL1)
Procedure, shortened: as §1

[7] = target: USP7 (UniProt Q93009)
Procedure, shortened: as §1

[8] = target: T5, USP8 (UniProt P40818)
T5 sequence (whole entry): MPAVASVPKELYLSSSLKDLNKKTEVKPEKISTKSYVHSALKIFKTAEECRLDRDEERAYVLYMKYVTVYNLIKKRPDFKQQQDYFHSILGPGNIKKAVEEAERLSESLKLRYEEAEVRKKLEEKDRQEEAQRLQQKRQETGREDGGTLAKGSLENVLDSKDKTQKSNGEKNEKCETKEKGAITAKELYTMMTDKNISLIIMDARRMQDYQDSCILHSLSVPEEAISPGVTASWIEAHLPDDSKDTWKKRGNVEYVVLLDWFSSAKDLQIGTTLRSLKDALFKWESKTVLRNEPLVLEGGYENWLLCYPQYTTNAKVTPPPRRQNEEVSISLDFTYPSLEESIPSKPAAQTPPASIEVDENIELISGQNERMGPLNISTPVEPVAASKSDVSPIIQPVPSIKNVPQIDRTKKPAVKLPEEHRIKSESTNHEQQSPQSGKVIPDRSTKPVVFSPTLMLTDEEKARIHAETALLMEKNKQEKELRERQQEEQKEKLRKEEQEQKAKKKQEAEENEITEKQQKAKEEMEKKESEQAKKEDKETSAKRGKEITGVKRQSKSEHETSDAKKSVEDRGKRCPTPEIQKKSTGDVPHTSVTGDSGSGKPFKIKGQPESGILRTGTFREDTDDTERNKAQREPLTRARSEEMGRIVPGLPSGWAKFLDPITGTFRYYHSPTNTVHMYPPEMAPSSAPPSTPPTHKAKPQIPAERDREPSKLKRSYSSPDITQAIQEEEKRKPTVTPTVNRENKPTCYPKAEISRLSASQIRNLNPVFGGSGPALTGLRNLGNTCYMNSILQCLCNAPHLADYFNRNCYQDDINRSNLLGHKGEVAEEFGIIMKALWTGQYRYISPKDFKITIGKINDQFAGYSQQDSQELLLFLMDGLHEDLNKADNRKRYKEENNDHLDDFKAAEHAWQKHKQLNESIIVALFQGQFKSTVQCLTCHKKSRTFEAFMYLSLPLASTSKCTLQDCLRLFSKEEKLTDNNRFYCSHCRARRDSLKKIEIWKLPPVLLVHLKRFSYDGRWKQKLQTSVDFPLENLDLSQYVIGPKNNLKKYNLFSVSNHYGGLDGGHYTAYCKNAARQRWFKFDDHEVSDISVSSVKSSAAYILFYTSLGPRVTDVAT
Procedure, shortened: as §1

[9] = target: USP9X (UniProt Q93008)
Procedure, shortened: as §1

[10] = target: UniProt O00487
Procedure, shortened: as §1

Measured: log2 ratio of Biotin-Ahx-Ub-VS probe labelling

Sequence of USP54 (Q70EL1 whole entry): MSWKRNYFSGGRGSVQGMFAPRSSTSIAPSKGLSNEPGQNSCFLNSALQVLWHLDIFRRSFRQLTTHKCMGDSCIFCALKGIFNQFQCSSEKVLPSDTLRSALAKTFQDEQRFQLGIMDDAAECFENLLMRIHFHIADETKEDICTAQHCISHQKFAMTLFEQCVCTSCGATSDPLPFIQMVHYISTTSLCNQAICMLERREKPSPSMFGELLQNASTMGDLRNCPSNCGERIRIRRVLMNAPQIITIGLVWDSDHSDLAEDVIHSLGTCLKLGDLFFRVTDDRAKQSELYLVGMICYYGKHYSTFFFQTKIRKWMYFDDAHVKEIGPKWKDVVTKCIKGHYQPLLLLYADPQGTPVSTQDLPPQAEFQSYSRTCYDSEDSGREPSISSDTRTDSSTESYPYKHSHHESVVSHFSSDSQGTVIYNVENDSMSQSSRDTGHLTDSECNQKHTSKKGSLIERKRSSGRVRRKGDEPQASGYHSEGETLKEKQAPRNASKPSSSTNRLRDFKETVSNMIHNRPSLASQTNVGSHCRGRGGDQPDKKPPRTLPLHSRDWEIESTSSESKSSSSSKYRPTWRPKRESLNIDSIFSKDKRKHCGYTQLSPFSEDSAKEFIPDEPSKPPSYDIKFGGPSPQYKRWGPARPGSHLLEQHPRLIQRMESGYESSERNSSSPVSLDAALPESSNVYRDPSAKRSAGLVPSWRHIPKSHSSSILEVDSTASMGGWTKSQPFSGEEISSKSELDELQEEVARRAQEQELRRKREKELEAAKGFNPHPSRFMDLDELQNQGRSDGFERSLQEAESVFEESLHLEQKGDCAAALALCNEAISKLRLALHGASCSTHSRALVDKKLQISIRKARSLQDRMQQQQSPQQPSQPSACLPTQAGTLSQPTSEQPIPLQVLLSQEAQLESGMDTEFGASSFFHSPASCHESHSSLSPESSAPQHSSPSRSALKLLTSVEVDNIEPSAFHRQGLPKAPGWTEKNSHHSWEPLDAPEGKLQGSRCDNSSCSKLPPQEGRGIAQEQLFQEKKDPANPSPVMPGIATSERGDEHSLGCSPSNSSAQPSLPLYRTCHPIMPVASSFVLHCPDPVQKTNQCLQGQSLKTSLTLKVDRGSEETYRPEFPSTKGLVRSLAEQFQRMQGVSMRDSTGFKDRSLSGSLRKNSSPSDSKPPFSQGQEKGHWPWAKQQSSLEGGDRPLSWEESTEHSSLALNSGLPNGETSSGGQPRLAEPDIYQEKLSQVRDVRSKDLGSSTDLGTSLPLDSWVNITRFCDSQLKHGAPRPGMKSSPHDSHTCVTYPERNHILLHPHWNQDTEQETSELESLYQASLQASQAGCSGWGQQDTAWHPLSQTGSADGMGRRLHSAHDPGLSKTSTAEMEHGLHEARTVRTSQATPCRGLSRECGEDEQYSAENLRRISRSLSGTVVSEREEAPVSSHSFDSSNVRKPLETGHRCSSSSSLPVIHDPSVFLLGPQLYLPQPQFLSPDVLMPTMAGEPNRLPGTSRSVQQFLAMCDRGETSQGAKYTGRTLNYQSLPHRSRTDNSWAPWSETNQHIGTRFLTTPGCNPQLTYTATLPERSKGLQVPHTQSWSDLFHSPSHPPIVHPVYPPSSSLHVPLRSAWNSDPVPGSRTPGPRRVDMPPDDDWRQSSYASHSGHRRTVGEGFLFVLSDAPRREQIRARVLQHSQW
Sequence of USP46 (P62068 whole entry): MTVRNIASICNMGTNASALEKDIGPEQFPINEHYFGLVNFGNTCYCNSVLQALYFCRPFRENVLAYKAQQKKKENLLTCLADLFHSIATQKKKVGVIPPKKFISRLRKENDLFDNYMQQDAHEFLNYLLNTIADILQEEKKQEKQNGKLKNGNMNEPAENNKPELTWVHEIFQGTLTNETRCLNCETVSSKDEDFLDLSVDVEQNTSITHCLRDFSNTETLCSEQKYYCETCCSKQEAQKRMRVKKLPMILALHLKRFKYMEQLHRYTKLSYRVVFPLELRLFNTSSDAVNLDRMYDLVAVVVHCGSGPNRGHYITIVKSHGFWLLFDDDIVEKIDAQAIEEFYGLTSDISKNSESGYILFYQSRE
Sequence of USP9X (Q93008 whole entry): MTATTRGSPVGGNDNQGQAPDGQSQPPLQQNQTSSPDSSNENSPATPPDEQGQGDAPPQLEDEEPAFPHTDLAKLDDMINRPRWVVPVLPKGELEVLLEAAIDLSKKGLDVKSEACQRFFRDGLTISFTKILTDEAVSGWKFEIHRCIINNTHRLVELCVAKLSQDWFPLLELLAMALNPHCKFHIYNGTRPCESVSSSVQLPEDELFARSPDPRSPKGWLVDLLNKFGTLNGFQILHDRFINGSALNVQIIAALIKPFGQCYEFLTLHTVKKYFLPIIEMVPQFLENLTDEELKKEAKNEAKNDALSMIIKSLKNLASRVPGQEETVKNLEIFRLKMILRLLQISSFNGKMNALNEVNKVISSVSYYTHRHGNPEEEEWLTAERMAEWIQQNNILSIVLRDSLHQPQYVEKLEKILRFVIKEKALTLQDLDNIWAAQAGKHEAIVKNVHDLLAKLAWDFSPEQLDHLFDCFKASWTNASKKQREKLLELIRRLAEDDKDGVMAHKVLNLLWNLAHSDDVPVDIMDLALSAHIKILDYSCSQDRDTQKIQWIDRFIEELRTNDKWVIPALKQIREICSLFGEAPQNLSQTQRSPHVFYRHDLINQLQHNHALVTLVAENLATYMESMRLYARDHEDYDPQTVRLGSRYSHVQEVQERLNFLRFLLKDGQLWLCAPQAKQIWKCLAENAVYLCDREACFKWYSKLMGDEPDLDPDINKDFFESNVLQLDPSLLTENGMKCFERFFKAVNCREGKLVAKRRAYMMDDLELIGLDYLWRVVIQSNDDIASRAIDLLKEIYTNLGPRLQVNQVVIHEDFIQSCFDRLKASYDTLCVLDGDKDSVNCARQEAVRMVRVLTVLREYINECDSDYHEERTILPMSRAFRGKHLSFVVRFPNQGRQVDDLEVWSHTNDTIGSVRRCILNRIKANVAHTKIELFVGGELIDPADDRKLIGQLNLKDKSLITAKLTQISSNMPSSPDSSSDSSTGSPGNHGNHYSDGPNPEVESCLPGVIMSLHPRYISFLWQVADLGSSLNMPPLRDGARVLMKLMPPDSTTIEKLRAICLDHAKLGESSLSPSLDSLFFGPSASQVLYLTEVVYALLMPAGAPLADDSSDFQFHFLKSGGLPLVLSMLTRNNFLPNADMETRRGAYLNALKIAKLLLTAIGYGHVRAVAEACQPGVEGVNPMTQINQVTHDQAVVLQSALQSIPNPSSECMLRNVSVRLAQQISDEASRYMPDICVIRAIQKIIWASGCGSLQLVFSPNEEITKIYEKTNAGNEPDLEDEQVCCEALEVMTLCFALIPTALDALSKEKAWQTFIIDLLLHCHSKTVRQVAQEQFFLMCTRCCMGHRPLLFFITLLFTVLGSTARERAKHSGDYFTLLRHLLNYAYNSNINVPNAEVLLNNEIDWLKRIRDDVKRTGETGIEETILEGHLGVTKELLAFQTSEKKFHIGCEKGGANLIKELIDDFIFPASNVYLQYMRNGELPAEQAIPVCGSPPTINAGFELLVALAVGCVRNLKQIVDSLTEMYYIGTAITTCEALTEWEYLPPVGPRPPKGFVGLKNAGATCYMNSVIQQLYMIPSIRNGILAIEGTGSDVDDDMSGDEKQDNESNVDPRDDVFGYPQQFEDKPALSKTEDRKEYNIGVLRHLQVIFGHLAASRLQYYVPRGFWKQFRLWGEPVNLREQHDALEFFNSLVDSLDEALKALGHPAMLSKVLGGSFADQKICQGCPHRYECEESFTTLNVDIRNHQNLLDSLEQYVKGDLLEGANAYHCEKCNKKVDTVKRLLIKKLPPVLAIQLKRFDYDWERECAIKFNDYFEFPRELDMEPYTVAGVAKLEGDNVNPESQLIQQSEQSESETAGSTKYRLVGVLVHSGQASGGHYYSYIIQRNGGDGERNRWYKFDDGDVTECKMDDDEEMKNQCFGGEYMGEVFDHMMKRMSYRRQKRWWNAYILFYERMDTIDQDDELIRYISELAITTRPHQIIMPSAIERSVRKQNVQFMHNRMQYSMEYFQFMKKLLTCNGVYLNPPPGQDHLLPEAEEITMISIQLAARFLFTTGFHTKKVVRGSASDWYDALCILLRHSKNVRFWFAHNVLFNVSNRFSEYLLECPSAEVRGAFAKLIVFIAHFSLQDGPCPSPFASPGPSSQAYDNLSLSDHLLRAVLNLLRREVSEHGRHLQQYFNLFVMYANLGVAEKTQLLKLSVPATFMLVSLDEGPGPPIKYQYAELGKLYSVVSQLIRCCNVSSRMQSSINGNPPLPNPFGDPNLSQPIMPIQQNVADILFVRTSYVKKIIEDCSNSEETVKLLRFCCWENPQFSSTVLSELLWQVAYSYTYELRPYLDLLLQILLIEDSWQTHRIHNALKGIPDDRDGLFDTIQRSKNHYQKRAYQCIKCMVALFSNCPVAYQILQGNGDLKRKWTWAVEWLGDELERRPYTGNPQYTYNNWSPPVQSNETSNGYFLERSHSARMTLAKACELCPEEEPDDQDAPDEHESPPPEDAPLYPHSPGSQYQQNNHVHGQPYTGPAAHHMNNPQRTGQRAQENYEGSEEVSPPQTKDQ
Sequence of UniProt O00487 (O00487 whole entry): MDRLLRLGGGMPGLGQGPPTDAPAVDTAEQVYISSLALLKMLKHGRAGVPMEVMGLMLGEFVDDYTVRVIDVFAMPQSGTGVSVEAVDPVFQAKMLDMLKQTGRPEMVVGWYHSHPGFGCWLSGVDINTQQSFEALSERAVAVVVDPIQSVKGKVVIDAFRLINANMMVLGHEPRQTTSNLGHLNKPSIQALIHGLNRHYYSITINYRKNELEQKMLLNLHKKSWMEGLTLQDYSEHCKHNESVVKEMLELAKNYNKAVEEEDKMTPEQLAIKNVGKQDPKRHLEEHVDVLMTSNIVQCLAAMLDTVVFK

Cl.Cn1cnc2cc(CNC(=O)CCl)ccc21
inactive: [1] 0.00921 | [2] -0.0392 | [3] -0.0799 | [4] 0.192 | [5] -0.445 | [6] -0.109 | [7] -0.083 | [8] -0.103 | [9] -0.0792 | [10] -0.00543
